Measured values: PubChem BioAssay (Tox21)
Results filed as inconclusive are left out. A number with no mark means an inactive call. Activity calls are given as the source filed them. The call rests on the fitted dose curve; in most records, active means well fitted cell-killing curve with a large enough effect in the repeat runs; inconclusive means weak or mixed curves, or effect the other way; inactive means flat fitted curve, though single readings scatter.

Test: qHTS assay to identify small molecule antagonists of the androgen receptor (AR) signaling pathway using the MDA cell line - cell viability counter screen (AID 743041; further: nearly all actives have a fitted effect of over 45% in size)
Settings: MDA-kb2 viability, CellTiter-Fluor, 16 h, cells co-treated with R1881 androgen agonist; series mostly up to 70.3 µM; viability change, negative = cytotoxic: at the top concentration
Description: National Center for Advancing Translational Sciences [NCATS]
NIH Chemical Genomics Center [NCGC]
U.S. Environmental Protection Agency [EPA]
National Institutes of Environmental Health Sciences [NIEHS]
National Toxicology Program [NTP]
U.S. Food and Drug Administration [FDA]
Androgen receptor (AR), a nuclear hormone receptor, plays a critical role in AR-dependent prostate cancer and other androgen related diseases. Endocrine disrupting chemicals (EDCs) and their interactions with steroid hormone receptors like AR may cause disruption of normal endocrine function as well as interfere with metabolic homeostasis, reproduction, developmental and behavioral functions. To identify the compounds that inhibit AR signaling, MDA-kb2 AR-luc cell line (from ATCC, deposited by Wilson et al.) was used to screen the Tox21 10K compound library. MDA-kb2 AR-luc cell line is human breast carcinoma cell line that was stably transfected with a luciferase reporter gene under control of the MMTV promoter containing response elements for both androgen receptor (AR) and glucocorticoid receptor (GR). The cytotoxicity of the Tox21 compound library against the MDA-kb2 AR-luc cell line was tested in parallel by measuring the cell viability using CellTiter-Fluor assay (Promega, Madison, WI) in the same wells.
Tox21 Assay Protocol Summary:
MDA-kb2 AR-luc cells were dispensed at 3,000 cells/4 uL/well of culture medium into white wall/solid-bottom 1536-well plates using a Multidrop Combi (ThermoFisher Scientific, Waltham, MA) dispenser. After the assay plates were incubated at a 37C and 0% CO2 for 5 hr, 23 nL of compounds dissolved in DMSO, positive controls or DMSO only was transferred to the assay plate by a Pintool station (Kalypsys, San Diego, CA), followed by addition of 1 uL of agonist (R1881) in culture medium using a Bioraptr Flying Reagent Dispenser (FRD) workstation (Beckman Coulter, Indianapolis, IN, USA). The plates were incubated at a 37C and 0% CO2 for 16 h. After 15.5 h incubation, 1uL of CellTiter-Fluor reagent (Promega) was added using a Bioraptr FRD to each plate for measuring cytotoxicity. The fluorescence intensity was quantified on a ViewLux plate reader (PerkinElmer, Shelton, CT) following 30 min incubation at 37C and 0% CO2.
On the % scale 0 is the no-effect control and ±100 the full control effect; potency means the concentration at half of the fitted maximal effect.

For `CCOc1ccc(N=Nc2ccc(N)cc2N)cc1`, the Potency was 15 µM (active).
In the case of `CO[C@H]1C=CO[C@@]2(C)Oc3c(C)c(O)c4c(O)c(c(/C=N/N5CCN(C6CCCC6)CC5)c(O)c4c3C2=O)NC(=O)/C(C)=C\C=C[C@H](C)[C@H](O)[C@@H](C)[C@@H](O)[C@@H](C)[C@H](OC(C)=O)[C@@H]1C`, the Potency was 23.7 µM (active).

Compared with `CC1(C)N=C(N)N=C(N)N1c1ccc(Cl)cc1`, `COc1cc(S(C)=O)ccc1-c1nc2ncccc2[nH]1` (stereo not given) is higher in “viability change, negative = cytotoxic” value: -4.65% for the first, -1.44% for the second.

Compared with `C=C1CC2C3CCC4=CC(=O)C=C[C@]4(C)[C@@]3(F)[C@@H](O)C[C@]2(C)[C@@]1(O)C(=O)COC(C)=O` (stereo not given in full), `CCCC(=O)O[C@]1(C(=O)COC(=O)CC)[C@@H](C)C[C@H]2[C@@H]3CCC4=CC(=O)C=C[C@]4(C)[C@@]3(F)[C@@H](O)C[C@@]21C` is lower in “viability change, negative = cytotoxic” value: 3.08% for the first, -3.39% for the second.

Compared with `CCC(C)(C)OC(=O)N[C@@H](Cc1c[nH]c2ccccc12)C(=O)N[C@@H](CCSC)C(=O)N[C@@H](CC(=O)O)C(=O)N[C@@H](Cc1ccccc1)C(N)=O`, `C[C@H](CSC(=O)c1ccccc1)C(=O)N1C[C@@H](Sc2ccccc2)C[C@H]1C(=O)O` is higher in “viability change, negative = cytotoxic” value: -2.09% for the first, 0.687% for the second.

Going from `C[C@H](O)[C@H](O)[C@H]1CNc2nc(N)[nH]c(=O)c2N1` to `CN[C@@H]1CCc2[nH]c3ccc(C(N)=O)cc3c2C1`, the “viability change, negative = cytotoxic” value falls from 9.56% to 3.16%.

Compared with `CN1[C@@H]2CCC[C@H]1CC(NC(=O)c1nn(C)c3ccccc13)C2` (stereo not given in full), `CN(CC(=O)N1CCOCC1)Cc1c(Cl)cccc1NC(=O)c1ccccc1` is lower in “viability change, negative = cytotoxic” value: 11.4% for the first, -12.5% for the second.

First: O=P(O)(O)OC(CO)CO
Second: C[C@H](N)C(=O)N[C@@H](C)P(=O)(O)O
The “viability change, negative = cytotoxic” value of the first is higher: -3.53% for the first, -13.5% for the second.

Compared with `CC(=O)OCC(=O)[C@@]1(O)[C@H](C)C[C@H]2[C@@H]3C[C@H](F)C4=CC(=O)C=C[C@]4(C)[C@H]3[C@@H](O)C[C@@]21C`, `CCCC(=O)O[C@]1(C(=O)COC(C)=O)CC[C@H]2[C@@H]3C[C@H](F)C4=CC(=O)C=C[C@]4(C)[C@@]3(F)[C@@H](O)C[C@@]21C` is lower in “viability change, negative = cytotoxic” value: 18.2% for the first, 5.43% for the second.

First: C=CCSSSCC=C
Second: CC(C)(CO)[C@@H](O)C(=O)NCCCC(=O)O
The “viability change, negative = cytotoxic” value of the first is higher: 4.38% for the first, -0.288% for the second.

Going from `Cc1ccccc1OCC(O)CNCCOc1ccc(C(N)=O)cc1` (stereo not given) to `COc1ccc(C[C@H](C)NC[C@@H](O)c2ccc(O)c(NC=O)c2)cc1`, the “viability change, negative = cytotoxic” value rises from -11.3% to 4.58%.

First: Cc1ccc(/C(=C\CN2CCCC2)c2cccc(/C=C/C(=O)O)n2)cc1
Second: O=C(c1cc2ccccc2o1)N1CCN(Cc2ccccc2)CC1
The “viability change, negative = cytotoxic” value of the first is higher: 21.9% for the first, -1.23% for the second.

First: CCCc1nc(C(C)(C)O)c(C(=O)OCc2oc(=O)oc2C)n1Cc1ccc(-c2ccccc2-c2nn[nH]n2)cc1
Second: CCC(=O)NS(=O)(=O)c1ccc(-c2c(-c3ccccc3)noc2C)cc1
The “viability change, negative = cytotoxic” value of the first is lower: 2.05% for the first, 6.65% for the second.

Compared with `Cc1c(N)nc(C(CC(N)=O)NCC(N)C(N)=O)nc1C(=O)NC(C(=O)NC(C)C(O)C(C)C(=O)NC(C(=O)NCCc1nc(-c2nc(C(=O)NCCCN[C@@H](C)c3ccccc3)cs2)cs1)C(C)O)C(O[C@@H]1O[C@@H](CO)[C@@H](O)[C@H](O)[C@@H]1O[C@H]1O[C@H](CO)[C@@H](O)[C@H](OC(N)=O)[C@@H]1O)c1cnc[nH]1` (stereo not given in full), `CCOC(=O)Cc1cccc(-c2cc(CCCCCCc3ccc(O[C@H]4O[C@H](COC(C)=O)[C@@H](OC(C)=O)[C@H](OC(C)=O)[C@@H]4OC(C)=O)c(-c4cccc(CC(=O)OCC)c4)c3)ccc2O[C@H]2O[C@H](COC(C)=O)[C@@H](OC(C)=O)[C@H](OC(C)=O)[C@@H]2OC(C)=O)c1` is higher in “viability change, negative = cytotoxic” value: -18.3% for the first, 19.4% for the second.

Going from `CN[C@@H]1[C@H](O[C@H]2[C@H](O[C@H]3[C@H](O)[C@@H](O)[C@H](N=C(N)N)[C@@H](O)[C@@H]3N=C(N)N)O[C@@H](C)[C@]2(O)CO)O[C@@H](CO)[C@H](O)[C@H]1O` to `CC(/C=C/C=C(\C)C(=O)O[C@@H]1O[C@H](CO[C@@H]2O[C@H](CO)[C@@H](O)[C@H](O)[C@H]2O)[C@@H](O)[C@H](O)[C@H]1O)=C\C=C\C=C(C)\C=C\C=C(/C)C(=O)O[C@@H]1O[C@H](CO[C@@H]2O[C@H](CO)[C@@H](O)[C@H](O)[C@H]2O)[C@@H](O)[C@H](O)[C@H]1O`, the “viability change, negative = cytotoxic” value falls from -1.2% to -9.81%.

First: CC[C@H](CC[C@@H](C)[C@H]1CC[C@H]2[C@@H]3CC=C4C[C@@H](O)CC[C@]4(C)[C@H]3CC[C@]12C)C(C)C
Second: CC1(C)[C@@H]2CC[C@@]1(C)[C@H](OC(=O)CSC#N)C2
The “viability change, negative = cytotoxic” value of the first is lower: -0.135% for the first, 3.93% for the second.

First: CN=C(NC)NCc1ccccc1
Second: Cc1ccc(S(=O)(=O)NC(=O)N[C@@H](C)Cc2ccccc2)cc1
The “viability change, negative = cytotoxic” value of the first is higher: 7.69% for the first, -0.742% for the second.

Compared with `CCCCC/C=C\CCC(=O)N[C@H]1[C@H](Oc2c3cc4cc2Oc2ccc(cc2Cl)[C@@H](O[C@@H]2O[C@H](CO)[C@@H](O)[C@H](O)[C@H]2NC(C)=O)[C@@H]2NC(=O)[C@H](NC(=O)[C@@H]4NC(=O)[C@H]4NC(=O)[C@@H](Cc5ccc(c(Cl)c5)O3)NC(=O)[C@H](N)c3ccc(O)c(c3)Oc3cc(O)cc4c3)c3ccc(O)c(c3)-c3c(O[C@H]4O[C@H](CO)[C@@H](O)[C@H](O)[C@@H]4O)cc(O)cc3[C@@H](C(=O)O)NC2=O)O[C@H](CO)[C@@H](O)[C@@H]1O`, `O=C(NOC[C@H](O)CO)c1ccc(F)c(F)c1Nc1ccc(I)cc1F` is lower in “viability change, negative = cytotoxic” value: 3.68% for the first, -2.7% for the second.

Going from `NCCCC[C@H](N)C(=O)O` to `CCOc1cc(-c2nccc3cc(OC)c(OC)cc23)cc(OCC)c1OCC`, the “viability change, negative = cytotoxic” value falls from -3.58% to -8.44%.

First: CCCCC[C@H](O)/C=C/[C@H]1[C@H](O)CC(=O)[C@@H]1CCCCCCC(=O)O
Second: CCCCCCCCCCCCCCCCCCOP(=O)([O-])OC1CC[N+](C)(C)CC1
The “viability change, negative = cytotoxic” value of the first is higher: 2.99% [at 32.5 µM] for the first, -0.77% [at 32.5 µM] for the second.

Going from `CCC(=O)O[C@@H]1CC(=O)O[C@H](C)C/C=C/C=C/[C@H](O)[C@H](C)C[C@H](CC=O)[C@H](O[C@@H]2O[C@H](C)[C@@H](O[C@H]3C[C@@](C)(O)[C@@H](OC(=O)CC)[C@H](C)O3)[C@H](N(C)C)[C@H]2O)[C@H]1OC` to `CC1(C)S[C@@H]2[C@H](NC(=O)C(N)c3ccccc3)C(=O)N2[C@H]1C(=O)OC1OC(=O)c2ccccc21` (stereo not given in full), the “viability change, negative = cytotoxic” value falls from 8.14% [at 32.5 µM] to 6.81% [at 32.5 µM].
